Pf Dd2 growth: Plasmodium falciparum Dd2 growth inhibition; P. falciparum Dd2 growth, SYBR Green, 72 h; actives 4.3% (n = 120,000); AID 1347417; Potency, µM (highest dose often 28.9 µM), for inactives: at the highest dose activity, negative = inhibition, most hits filed as inhibitors; active = well fitted inhibition curve with a large enough effect;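 note: plate controls were DMSO vehicle for no effect and reference drug for full effect; nearly all actives have a fitted effect of over 65% in size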
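Readout: SYBR Green fluorescence, 485 nm excitation, 535 nm emission, after ~16 h lysis at 37C. Before that, Dd2-infected red cells (2.5% hematocrit) grew 72 h with compound, 29 uM top final concentration.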
* marks the source's active call; other numbers are inactive results; i = inactive; [ ] = remark or other dose. Only a selection was taken, and hits are over-represented in it overall. Potency is the fitted concentration of half-maximal effect.

SMILES | Pf Dd2 growth
O=C(C1CCCC1)N1CC2(CCCN2Cc2cccnc2)Cc2ccccc21 (stereo unspecified) | 11µM*
CN1C(=O)C2(SCC(=O)N2c2cccc(C(F)(F)F)c2)c2ccccc21 (stereo unspecified) | -4%
CCc1nc2ccc(C(=O)NCc3ccc(N(C)C)cc3)cc2nc1CC | 3.5µM*
COc1ccc(Cn2c(C3CCN(C(=O)c4cc(F)ccc4F)CC3)n[nH]c2=O)cc1 | -15%
CC(C)(CN1CCC(Cc2cccc(C(=O)O)c2)C1)N1CCOCC1 (stereo unspecified) | -4%
O=C(C1CCCC1)N1CCC(C(=O)O)(c2ccccc2)CC1 | -2%
CN1CCC([C@@H]2CN(C(=O)NCCc3ccccc3)C[C@H]2C(N)=O)CC1 | 0%
COCC(=O)N[C@H]1C[C@H]2C(=O)NC[C@@H](CCC(=O)N3CCN(c4ccccn4)CC3)N2C1 | -6%
CCCC(=O)N1CCC2(CC1)C(=O)N(CC)c1ccccc12 | 54%
CC1=C[C@@H](CN2CCOCC2)[C@H](C(C)C)C[C@H]1Cc1nnc(-c2ccncc2)o1 | -12%[44.1 µM]
CN(Cc1ccccc1CN1CCCC1)C(=O)C1CC2(CCNCC2)CN1C (stereo unspecified) | -13%
Cc1ccc(CNC(=O)c2ccc3c(c2)c(C)c(C)n3Cc2ccc(Cl)cc2)o1 | 10µM*
Cc1nn(-c2ccccc2)c2nc(C3CC3)cc(C(=O)NCc3ccccc3Cl)c12 | i
C=CCS(=O)(=O)NCc1cccnc1N1CCN(c2ccccc2OC)CC1 | -3%
CC(NC(=O)CCc1conc1-c1ccccc1)c1ccc(F)cc1 (stereo unspecified) | i
CCC1CN(C(=O)N2CCC(C(=O)NCCc3ccc(C)cc3)CC2)c2ccccc2O1 (stereo unspecified) | i
CCOc1ccc(CC(=O)N2CCC[C@H]2c2nc(-c3ccccc3)no2)cc1OCC | -32%
Cc1nc(-c2cccc(Cl)c2)n(CC(=O)NC(C)C)c(=O)c1CCO | -12%
Cn1cc(C(=O)NCCc2noc(-c3ccncc3)n2)cn1 | 0%
CCOC(=O)C1=CN(CC(=O)NC(C)c2ccccc2)S(=O)(=O)N=C1C (stereo unspecified) | 30%
CCCNC(=O)N(C1CCOCC1)C1CCN(C(=O)c2ccc(C)c(F)c2)CC1 | 175%
O=C1CCN(S(=O)(=O)c2ccccc2)CCCCCCN1 | 22%
O=C(NC1CCN(Cc2ccccc2)CC1)c1cc2c(s1)CN(C1CCCC1)C2 | 7.1µM*
COc1cc(CN2CCC(C)(C#N)CC2)ccc1OCC(O)CN1CCOCC1 (stereo unspecified) | 1%
Cc1ccc(-c2noc(-c3ccc(NCC4CCCO4)c([N+](=O)[O-])c3)n2)cc1 (stereo unspecified) | 18%
SMILES | Pf Dd2 growth
O=S(=O)(c1ccccc1)N1CCCC(c2nc(CCOc3ccc(F)cc3)no2)C1 (stereo unspecified) | i
COCCC(=O)NCC(=O)N1CCCCCNC(=O)CC1c1ccccc1 (stereo unspecified) | 13%
CCN(CC)C(=O)C(NC(=O)CC(C)C)C1CCN(C(=O)CCc2ccccc2)CC1 (stereo unspecified) | -2%
CC(=O)N1CCC2(CC1)CN(C(=O)CN(C)C)Cc1ccccc1O2 | 43%
COc1ccc(-c2noc(C(=O)O)c2[C@@H](C)NC(=O)c2cc(C)n(C)n2)cc1 | 3.2µM*
O=C(CSc1ccccn1)N[C@@H]1CCOC[C@H]1OCc1cscn1 | i
COC1CCC12CCN(C(=O)c1cnn(C)c1)CC2 (stereo unspecified) | -16%
COC(=O)c1c(NC(=O)COc2cccc(C(F)(F)F)c2)sc2c1CCCC2 | 77%
O=C(Nc1ccc(Oc2ccccc2)cc1)O[C@@H]1CO[C@H]2[C@@H]1OC[C@@H]2NC(=S)Nc1ccccc1 | 7%
CCN1CCN(CCCNC(=O)CN2CC3CC(C2)[C@H]2CCCC(=O)N2C3)CC1 (stereo partly specified) | -22%
c1cncc(CN2CCC(C3CCN(Cc4ccc[nH]4)C3)CC2)c1 (stereo unspecified) | -23%
COCC(=O)Nc1ccc([C@H]2OCC(=O)N(Cc3ccccc3)[C@@H]2CO)cc1 | -11%[44.1 µM]
O=C(c1ccccc1)N1CCN(C(=O)c2nnn3c2COC(c2ccccc2)C3)CC1 (stereo unspecified) | i
Cc1ccc(Cl)cc1Nc1nn2c(=O)c3ccc(C(=O)NC(C)c4ccccc4)cc3nc2s1 (stereo unspecified) | 7.9µM*
COc1ccccc1-c1nnc2n1C(C(=O)N1CCOCC1)CC2 (stereo unspecified) | 11%
Cc1ccc(-c2c(C(=O)N3CCN(c4cccc(C)c4)C(C)C3)oc(=O)c3ccccc23)cc1 (stereo unspecified) | 4.5µM*
O=C(Cc1c[nH]c2ncc(-c3cccnc3)cc12)NCCc1ccccc1 | i
COc1ccc(-c2cc(-c3ccc(OC)nc3)cn3cncc23)cc1 | 2.5µM*
CS(=O)(=O)N1CCC(C2CCN(C3CCOCC3)C2)CC1 (stereo unspecified) | -18%
Cn1ccc2c(C(=O)NCc3cccnc3)nc(-c3ccc(N4CCOCC4)cc3)cc21 | -18%[44.1 µM]
CC(C)(C)C(=O)N1CC[C@@H](CC(=O)O)[C@@H](CCN2CCN(c3ccccc3)CC2)C1 | 17%[44.1 µM]
Cc1cccc(OCC(=O)N(Cc2ccc(C(C)(C)C)cc2)Cc2ccco2)c1 | 11µM*
Cc1cc(C(=O)N2CCC3(CC2)CC(N(Cc2ccc(F)cc2)C2CC2)CCO3)n(C)n1 (stereo unspecified) | i
Cc1cc(NC(=O)CCS(=O)(=O)c2cc(Br)cc3c2N(C(=O)C2CC2)CC3)ccc1Br | 4.5µM*
COc1ccc(CN[C@H](C)c2onc(C)c2C(=O)O)cc1 | -22%[44.1 µM]
SMILES | Pf Dd2 growth
O=C(Cc1cccc(C(F)(F)F)c1)N[C@H]1CCOC[C@H]1C1CCOCC1 | -6%
Cc1nc2c(c(-c3ccc(O)cc3)n1)CN(Cc1cccn1C)CCC2 | -31%
CC(=O)Nc1cc(-c2cc(C(=O)NCc3cccnc3)c3c(c2)N(C)CCO3)ccn1 | -17%[44.1 µM]
Cc1ccc2nc([C@H]3CCN(Cc4cccs4)C3)[nH]c2c1 | -17%[44.1 µM]
O=C(NCc1ccc2c(c1)OCO2)C1CN(c2ccc(Cl)cc2)C(=O)N1 (stereo unspecified) | 13%
CC1(C)[C@H](Cc2cc(COc3ccccc3)on2)C[C@@H]1NC(=O)Cc1ccccc1 | -18%[44.1 µM]
COc1ccc(Cl)cc1NS(=O)(=O)c1cc(Br)cc2c1N(C(=O)C1CC1)CC2 | 11%
COC(=O)c1scc(-c2ccc(C)cc2)c1S(=O)(=O)N1CCN(c2ccccc2F)CC1 | 11µM*
Cc1noc([C@@H]2CN(C(=O)c3cccc4[nH]ccc34)C[C@H]2CO)n1 | 14%
CCC(=O)C1=C(c2ccc(F)cc2)N(C(=O)CC)n2c(nnc2C2CCCCC2)S1 | 3.2µM*
COCCC1(NC(=O)C2CC2)CCN(S(=O)(=O)c2ccccc2)CC1 | -19%
O=C1CCN(C(=O)C2CCC2)CCCC(C(=O)N2CCN(c3ccccn3)CC2)CCN1 (stereo unspecified) | 1%
Cc1ccc(C(=O)N2CCc3nc(C)nc(-c4ccc(Cl)cc4)c3CC2)cc1 | i
CN1C(=O)c2ccccc2Sc2ccc(NC(=O)N3CCN(c4ccccc4F)CC3)cc21 | 13µM*
CN1CCc2nc3sc(C(=O)c4ccc(F)cc4)c(N)c3cc2C1 | -7%
COC(=O)c1ccc(NC(=O)N2CCCC(CN3CCOCC3)CC2)cc1 (stereo unspecified) | i
O=C1N(CCCCOc2ccccc2)c2ccccc2NC12CCNCC2 | 7.9µM*
CC[C@H]1CN(C(=O)Nc2cccc(OC)c2)CC[C@H]1CC(=O)N(C)CCC#N | i

Screens: PubChem BioAssay, National Center for Advancing Translational Sciences (NCATS)
